# According to publication PMC6602471:
# Over roughly 1,300 sequences, “log fluorescence intensity” has its median near 8.3; the highest 2% begin near 12. The list comes from a sample in which the highest values are over-represented; it also holds similar and randomly drawn sequences.
# Target: T1, ETS1 (Homo sapiens, UniProt P14921 1-441)
# T1 sequence: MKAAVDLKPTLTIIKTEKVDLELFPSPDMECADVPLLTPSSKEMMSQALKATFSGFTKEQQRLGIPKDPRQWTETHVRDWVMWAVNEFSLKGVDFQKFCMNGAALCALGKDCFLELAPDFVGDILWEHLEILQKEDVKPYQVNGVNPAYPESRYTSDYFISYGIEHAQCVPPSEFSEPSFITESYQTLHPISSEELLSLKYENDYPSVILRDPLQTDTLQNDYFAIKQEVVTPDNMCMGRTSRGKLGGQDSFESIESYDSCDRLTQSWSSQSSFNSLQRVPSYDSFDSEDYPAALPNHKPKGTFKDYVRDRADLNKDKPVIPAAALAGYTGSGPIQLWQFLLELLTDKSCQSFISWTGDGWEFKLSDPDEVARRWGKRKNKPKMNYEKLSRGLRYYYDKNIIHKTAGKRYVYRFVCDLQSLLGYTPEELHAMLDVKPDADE
# Assay: custom PBM; custom protein-binding microarray; buffer, salt, pH and temperature not stated; high values mean tight binding
# Conditions: dsDNA, one strand shown
row,Sequence,binding signal
1,CGGAAGTGTCGTAAACGTCGGACATCCGGTTCTTCTGTCTTGATTCGCTTGACGCTGCTG,12.6 log fluorescence intensity
2,CGGAAGTGTCGTAAACGTCCGATATCCGGTTCTTCTGTCTTGATTCGCTTGACGCTGCTG,12.2 log fluorescence intensity
3,CTGGGACTTGACCCAACTCTGCCACGTGGGTCGCTTGTCTTGATTCGCTTGACGCTGCTG,8.36 log fluorescence intensity
4,TCCGGCTACCAGCTCCACCCACTTCCGGCCTTGTAGGTCTTGATTCGCTTGACGCTGCTG,13.1 log fluorescence intensity
5,GGTAAAAGGCCCAGGGTAACACCGGAAGTGGGCTTAGTCTTGATTCGCTTGACGCTGCTG,11.9 log fluorescence intensity
6,GGAAAAAGGCCAAGGGTAACACCGGAAGTGGGCTTAGTCTTGATTCGCTTGACGCTGCTG,12 log fluorescence intensity
7,GTGTATAGGATCCCATCCAACACACGTGTTAAAATGGTCTTGATTCGCTTGACGCTGCTG,8.35 log fluorescence intensity
8,TAAAGGGAAGACGGTTGTGGTAGTTCCGGGTAATAAGTCTTGATTCGCTTGACGCTGCTG,8.57 log fluorescence intensity
9,GGAAAAAGGCCCAGGGTAACACCGGAAGTGGGCTGAGTCTTGATTCGCTTGACGCTGCTG,11.9 log fluorescence intensity
10,GTCTATAGGATCCCATCCAACACACGTGTTAAAATGGTCTTGATTCGCTTGACGCTGCTG,8.42 log fluorescence intensity
11,CACAATTTTTACAGTAATGGAGCACGCGTAACTCCTGTCTTGATTCGCTTGACGCTGCTG,8.32 log fluorescence intensity
12,TAAAGGTAAGACGGTTGTGGTAGTTCCGGGTATTAAGTCTTGATTCGCTTGACGCTGCTG,8.54 log fluorescence intensity
13,GCTGCTGCGGTGCATACCTCACCGGATGTGACCCCGGTCTTGATTCGCTTGACGCTGCTG,9.97 log fluorescence intensity
14,CGGAAGTGTCGTAAACGTCGGTTATCCGGTTCTTCTGTCTTGATTCGCTTGACGCTGCTG,9.21 log fluorescence intensity
15,CGGAAGTGTCGTAAACGTCGGATATCCGGTCCTTCTGTCTTGATTCGCTTGACGCTGCTG,12.1 log fluorescence intensity
16,CGGAAGTGTCGTAAACGTCGGATATCCGGTTCTGCTGTCTTGATTCGCTTGACGCTGCTG,11.8 log fluorescence intensity
17,CGGAAGTGTCGTAAATGTCGGATATCCGGTTCTTCTGTCTTGATTCGCTTGACGCTGCTG,11.9 log fluorescence intensity
18,CAGCATAGGACTTCGTCCCTGAAGCAATTGATAACCGTCTTGATTCGCTTGACGCTGCTG,8.36 log fluorescence intensity
19,GCTGCTGCGGTGTATACCCCACCGGATGTGACCCCGGTCTTGATTCGCTTGACGCTGCTG,10.1 log fluorescence intensity
20,CGGAAGCGTCGTAAACGTCGGATATCCGGTTCTTCTGTCTTGATTCGCTTGACGCTGCTG,11.8 log fluorescence intensity
21,GGAAAAAGGCCCAGGGTAACACCGGAAGTGGGCTTCGTCTTGATTCGCTTGACGCTGCTG,12.1 log fluorescence intensity

row,Sequence,binding signal
1,CACTGACTTATATATGCGAATGCACATGAATAGACCGTCTTGATTCGCTTGACGCTGCTG,8.35 log fluorescence intensity
2,GGAAAAAGGCCCAGGGTAACACCGGAAGTGGGGTTAGTCTTGATTCGCTTGACGCTGCTG,12 log fluorescence intensity
3,GGAAAAAGGCTCAGGGTAACACCGGAAGTGGGCTTAGTCTTGATTCGCTTGACGCTGCTG,11.8 log fluorescence intensity
4,CGGAAGTGTCGTAAGCGTCGGATATCCGGTTCTTCTGTCTTGATTCGCTTGACGCTGCTG,11.7 log fluorescence intensity
5,CACAATTTTTACAGTAATGTAGCACGCGTAAATCCTGTCTTGATTCGCTTGACGCTGCTG,8.32 log fluorescence intensity
6,GGAAAAAGGCCCAGGGTAACACCGGAAGTGGGCTCAGTCTTGATTCGCTTGACGCTGCTG,12 log fluorescence intensity
7,CGGAATTGTCGTAAACGTCGGATATCCGGTTCTTCTGTCTTGATTCGCTTGACGCTGCTG,12.2 log fluorescence intensity
8,GCTGCTGCGGTGCATACCCCACCGGATGTGACCGCGGTCTTGATTCGCTTGACGCTGCTG,10.5 log fluorescence intensity
9,TAAACGGAAGACGGTTGTGGTAGTTCCGGGTATTAAGTCTTGATTCGCTTGACGCTGCTG,10.1 log fluorescence intensity
10,GGAAAAAGGCCCATGGTAACACCGGAAGTGGGCTTAGTCTTGATTCGCTTGACGCTGCTG,11.9 log fluorescence intensity
11,CAGCATAGGACTTCTTCCCTGAAGCAATTGATAACGGTCTTGATTCGCTTGACGCTGCTG,8.34 log fluorescence intensity
12,GGAAAAAAGCCCAGGGTAACACCGGAAGTGGGCTTAGTCTTGATTCGCTTGACGCTGCTG,12.1 log fluorescence intensity
13,GATTAATCTCTGCCCTTATTCGCACGTGCCATAACAGTCTTGATTCGCTTGACGCTGCTG,8.31 log fluorescence intensity
14,GGAAAAAGGCCCAGGGTAACACCGGAAGTGGGCCTAGTCTTGATTCGCTTGACGCTGCTG,12.1 log fluorescence intensity
15,GCGGCTGCGGTGCATACCCCACCGGATGTGACCCCGGTCTTGATTCGCTTGACGCTGCTG,10 log fluorescence intensity
16,TAAAGGGAAGACGGTTGTGGTAGTTCCGGTTATTAAGTCTTGATTCGCTTGACGCTGCTG,9.95 log fluorescence intensity
17,GGAAAAAGGCCCAGGGTAACACCGGATGTGGGCTTAGTCTTGATTCGCTTGACGCTGCTG,11 log fluorescence intensity
18,GGAAAAAGGCCCAGGGAAACACCGGAAGTGGGCTTAGTCTTGATTCGCTTGACGCTGCTG,12.3 log fluorescence intensity
19,GGAAAAAGGCCCAGGGTAACGCCGGAAGTGGGCTTAGTCTTGATTCGCTTGACGCTGCTG,10.7 log fluorescence intensity
20,TCCGCCTACCAGCTCCACCCACTTCAGGCCTTGTAGGTCTTGATTCGCTTGACGCTGCTG,8.47 log fluorescence intensity
21,TACTGACTTATATATGCGAATGCACATCAATAGACCGTCTTGATTCGCTTGACGCTGCTG,8.32 log fluorescence intensity

row,Sequence,binding signal
1,GGAAAAAGGCCCAGGATAACACCGGAAGTGGGCTTAGTCTTGATTCGCTTGACGCTGCTG,12.2 log fluorescence intensity
2,CAGCATAGGACTTGTTCCCTGAAGCAATTGATAACCGTCTTGATTCGCTTGACGCTGCTG,8.34 log fluorescence intensity
3,CGGAAGTGTCGTAAACGTCGGATATCCGGCTCTTCTGTCTTGATTCGCTTGACGCTGCTG,10.7 log fluorescence intensity
4,GGAAAAAGGCCCAGGGTAACACCGGAAGTGGGCTAAGTCTTGATTCGCTTGACGCTGCTG,12.1 log fluorescence intensity
5,TTAAGGGAAGACGGTTGTGGTAGTTCCGGGTATTAAGTCTTGATTCGCTTGACGCTGCTG,8.48 log fluorescence intensity
6,TGAAAAAGGCCCAGGGTAACACCGGAAGTGGGCTTAGTCTTGATTCGCTTGACGCTGCTG,11.8 log fluorescence intensity
7,GATTAATTTCTGCCCTTATTCGAACGTGCCATAACAGTCTTGATTCGCTTGACGCTGCTG,8.42 log fluorescence intensity
8,CAGCATAGGACTTCCTCCCTGAAGCAATTGATAACCGTCTTGATTCGCTTGACGCTGCTG,12.7 log fluorescence intensity
9,GGAAAAAGGCCCAGCGTAACACCGGAAGTGGGCTTAGTCTTGATTCGCTTGACGCTGCTG,11.9 log fluorescence intensity
10,CACAATTTTTACAGTAGTGTAGCACGCGTAACTCCTGTCTTGATTCGCTTGACGCTGCTG,8.33 log fluorescence intensity
11,GCTGCTGCGGTGCATACCCCACCGGATGTGACCCAGGTCTTGATTCGCTTGACGCTGCTG,10.3 log fluorescence intensity
12,TGTCGGGTAAGGGCATGTAGATCACGTGAATGAAAAGTCTTGATTCGCTTGACGCTGCTG,8.41 log fluorescence intensity
13,TAAAGGGAAGACGGTTGTGGTAGTTACGGGTATTAAGTCTTGATTCGCTTGACGCTGCTG,8.37 log fluorescence intensity
14,GGAAAAAGGCCCAGGGGAACACCGGAAGTGGGCTTAGTCTTGATTCGCTTGACGCTGCTG,12.1 log fluorescence intensity
15,GCTGCTGCGGTGCATACCCCACCGGATGTGACCCGGGTCTTGATTCGCTTGACGCTGCTG,10.2 log fluorescence intensity
16,GGAAAAAGGCCCGGGGTAACACCGGAAGTGGGCTTAGTCTTGATTCGCTTGACGCTGCTG,12.5 log fluorescence intensity
17,GCTGCTGCGGTGCATACCCCCCCGGATGTGACCCCGGTCTTGATTCGCTTGACGCTGCTG,8.71 log fluorescence intensity
18,GGAAAAAGGCCCCGGGTAACACCGGAAGTGGGCTTAGTCTTGATTCGCTTGACGCTGCTG,12.6 log fluorescence intensity
19,GGAAAAAGGCCCAGGGTAACACCGGAACTGGGCTTAGTCTTGATTCGCTTGACGCTGCTG,9.07 log fluorescence intensity
20,CAGAAGTGTCGTAAACGTCGGATATCCGGTTCTTCTGTCTTGATTCGCTTGACGCTGCTG,12.1 log fluorescence intensity
21,TGTCGGGTAAGGGAATGTAGATCACGTGAATGTAAAGTCTTGATTCGCTTGACGCTGCTG,8.34 log fluorescence intensity

row,Sequence,binding signal
1,GCTGCTGCGGTGCATACCCCACCGGACGTGACCCCGGTCTTGATTCGCTTGACGCTGCTG,8.55 log fluorescence intensity
2,GGAAAAAGGCCCAGGTTAACACCGGAAGTGGGCTTAGTCTTGATTCGCTTGACGCTGCTG,12 log fluorescence intensity
3,GGAAAAAGGCCGAGGGTAACACCGGAAGTGGGCTTAGTCTTGATTCGCTTGACGCTGCTG,12 log fluorescence intensity
4,CAGCATAGGACTTCTTCCCTGAAGGAATTGATAACCGTCTTGATTCGCTTGACGCTGCTG,8.32 log fluorescence intensity
5,GGAAAAAGGCCCAGGGTAAGACCGGAAGTGGGCTTAGTCTTGATTCGCTTGACGCTGCTG,12 log fluorescence intensity
6,GGAAAAAGGCCCAGGGTAACACCGGAAGTGGGCTTTGTCTTGATTCGCTTGACGCTGCTG,12.1 log fluorescence intensity
7,GGAAAAAGGCCCTGGGTAACACCGGAAGTGGGCTTAGTCTTGATTCGCTTGACGCTGCTG,12 log fluorescence intensity
8,GGAAAAAGGCCCACGGTAACACCGGAAGTGGGCTTAGTCTTGATTCGCTTGACGCTGCTG,12.2 log fluorescence intensity
9,TAAAGCGAAGACGGTTGTGGTAGTTCCGGGTATTAAGTCTTGATTCGCTTGACGCTGCTG,8.48 log fluorescence intensity
10,GGAAAAAGGCCCAGGGTAACACCGGAAGTGGGTTTAGTCTTGATTCGCTTGACGCTGCTG,12 log fluorescence intensity
11,GGAAAAAGGCCCAGGGTGACACCGGAAGTGGGCTTAGTCTTGATTCGCTTGACGCTGCTG,11.8 log fluorescence intensity
12,TGTCGGGTAAGGGAATGTAGATCACTTGAATGAAAAGTCTTGATTCGCTTGACGCTGCTG,8.32 log fluorescence intensity
13,GGAAAAGGGCCCAGGGTAACACCGGAAGTGGGCTTAGTCTTGATTCGCTTGACGCTGCTG,11.8 log fluorescence intensity
14,GGAAAAAGGGCCAGGGTAACACCGGAAGTGGGCTTAGTCTTGATTCGCTTGACGCTGCTG,12 log fluorescence intensity
15,CGGAAGTGTCGTAAACGTCGCATATCCGGTTCTTCTGTCTTGATTCGCTTGACGCTGCTG,12.2 log fluorescence intensity
16,GGAAAAAGGCACAGGGTAACACCGGAAGTGGGCTTAGTCTTGATTCGCTTGACGCTGCTG,12.1 log fluorescence intensity
17,GGATAAAGGCCCAGGGTAACACCGGAAGTGGGCTTAGTCTTGATTCGCTTGACGCTGCTG,11.9 log fluorescence intensity
18,TAAAGGGAAGACGGCTGTGGTAGTTCCGGGTATTAAGTCTTGATTCGCTTGACGCTGCTG,8.35 log fluorescence intensity
